{"source": "paper PMC3315485", "about": "“Probing the Informational and Regulatory Plasticity of a Transcription Factor DNA–Binding Domain”", "note": "Numbering of substitutions follows the chain as printed.", "data": [{"target": "T1, MarA RTR (Escherichia coli, UniProt P0ACH5 1-127, W40R;Q43T)", "T1 sequence": "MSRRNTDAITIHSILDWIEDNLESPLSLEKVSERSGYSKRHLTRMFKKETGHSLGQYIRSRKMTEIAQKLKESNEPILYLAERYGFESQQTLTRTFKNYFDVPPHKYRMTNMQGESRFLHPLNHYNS", "experiment": "MITOMI; MITOMI, 295 K (22 C); buffer, salt and pH not stated in the material; high values mean tight binding", "details": "protein: ivt; label: fluorescent; dsDNA, one strand shown", "outline": "(§1)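 Association constants were determined by MITOMI and are expressed for each site relative to the site with the highest affinity for the same protein variant. The MarA protein variants were made with the RTS E. coli HY kit by in vitro transcription and translation and labelled through addition of tRNA-lys-bodipy-fl. Testing covered 64 synthesized mar binding site variants, with fluorescence read on Genepix at 295K.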", "values": [{"sequence": "ATGGCCCGTTTTGCTAAAT", "binding signal": "1 Ka relative to the best site of the variant"}, {"sequence": "ATGAATCGTTTTGCTAAAT", "binding signal": "0.214 Ka relative to the best site of the variant"}, {"sequence": "ATGGCGCGTTTTGCTAAAT", "binding signal": "0.685 Ka relative to the best site of the variant"}, {"sequence": "ATGGTGCGTTTTGCTAAAT", "binding signal": "0.183 Ka relative to the best site of the variant"}, {"sequence": "ATGACCCGTTTTGCTAAAT", "binding signal": "0.63 Ka relative to the best site of the variant"}, {"sequence": "ATGCACCGTTTTGCTAAAT", "binding signal": "0.202 Ka relative to the best site of the variant"}, {"sequence": "ATGAACCGTTTTGCTAAAT", "binding signal": "0.204 Ka relative to the best site of the variant"}, {"sequence": "ATGGGTCGTTTTGCTAAAT", "binding signal": "0.203 Ka relative to the best site of the variant"}, {"sequence": "ATGCCGCGTTTTGCTAAAT", "binding signal": "0.245 Ka relative to the best site of the variant"}, {"sequence": "ATGTGGCGTTTTGCTAAAT", "binding signal": "0.165 Ka relative to the best site of the variant"}, {"sequence": "ATGGGCCGTTTTGCTAAAT", "binding signal": "0.196 Ka relative to the best site of the variant"}, {"sequence": "ATGCGTCGTTTTGCTAAAT", "binding signal": "0.153 Ka relative to the best site of the variant"}, {"sequence": "ATGTGTCGTTTTGCTAAAT", "binding signal": "0.231 Ka relative to the best site of the variant"}, {"sequence": "ATGACTCGTTTTGCTAAAT", "binding signal": "0.469 Ka relative to the best site of the variant"}, {"sequence": "ATGATTCGTTTTGCTAAAT", "binding signal": "0.208 Ka relative to the best site of the variant"}, {"sequence": "ATGCTACGTTTTGCTAAAT", "binding signal": "0.285 Ka relative to the best site of the variant"}, {"sequence": "ATGGAACGTTTTGCTAAAT", "binding signal": "0.23 Ka relative to the best site of the variant"}, {"sequence": "ATGCGCCGTTTTGCTAAAT", "binding signal": "0.178 Ka relative to the best site of the variant"}, {"sequence": "ATGCTCCGTTTTGCTAAAT", "binding signal": "0.201 Ka relative to the best site of the variant"}, {"sequence": "ATGGCTCGTTTTGCTAAAT", "binding signal": "0.904 Ka relative to the best site of the variant"}, {"sequence": "ATGCGGCGTTTTGCTAAAT", "binding signal": "0.255 Ka relative to the best site of the variant"}, {"sequence": "ATGCAGCGTTTTGCTAAAT", "binding signal": "0.149 Ka relative to the best site of the variant"}, {"sequence": "ATGATCCGTTTTGCTAAAT", "binding signal": "0.175 Ka relative to the best site of the variant"}, {"sequence": "ATGTGACGTTTTGCTAAAT", "binding signal": "0.173 Ka relative to the best site of the variant"}, {"sequence": "ATGAGCCGTTTTGCTAAAT", "binding signal": "0.27 Ka relative to the best site of the variant"}, {"sequence": "ATGTTGCGTTTTGCTAAAT", "binding signal": "0.518 Ka relative to the best site of the variant"}, {"sequence": "ATGCAACGTTTTGCTAAAT", "binding signal": "0.188 Ka relative to the best site of the variant"}, {"sequence": "ATGTACCGTTTTGCTAAAT", "binding signal": "0.989 Ka relative to the best site of the variant"}, {"sequence": "ATGGTTCGTTTTGCTAAAT", "binding signal": "0.189 Ka relative to the best site of the variant"}, {"sequence": "ATGGATCGTTTTGCTAAAT", "binding signal": "0.202 Ka relative to the best site of the variant"}, {"sequence": "ATGACGCGTTTTGCTAAAT", "binding signal": "0.382 Ka relative to the best site of the variant"}]}, {"target": "T2, MarA SAR (Escherichia coli, UniProt P0ACH5 1-127, W40S;Q43A)", "T2 sequence": "T1 sequence with R40S, T43A", "experiment": "MITOMI; MITOMI, 295 K (22 C); buffer, salt and pH not stated in the material; high values mean tight binding", "details": "protein: ivt; label: fluorescent; dsDNA, one strand shown", "outline": "as §1", "values": [{"sequence": "ATGGCCCGTTTTGCTAAAT", "binding signal": "0.552 Ka relative to the best site of the variant"}, {"sequence": "ATGAATCGTTTTGCTAAAT", "binding signal": "0.481 Ka relative to the best site of the variant"}, {"sequence": "ATGGCGCGTTTTGCTAAAT", "binding signal": "0.973 Ka relative to the best site of the variant"}, {"sequence": "ATGGTGCGTTTTGCTAAAT", "binding signal": "0.784 Ka relative to the best site of the variant"}, {"sequence": "ATGACCCGTTTTGCTAAAT", "binding signal": "0.573 Ka relative to the best site of the variant"}, {"sequence": "ATGCACCGTTTTGCTAAAT", "binding signal": "0.497 Ka relative to the best site of the variant"}, {"sequence": "ATGAACCGTTTTGCTAAAT", "binding signal": "0.776 Ka relative to the best site of the variant"}, {"sequence": "ATGGGTCGTTTTGCTAAAT", "binding signal": "0.534 Ka relative to the best site of the variant"}, {"sequence": "ATGCCGCGTTTTGCTAAAT", "binding signal": "0.468 Ka relative to the best site of the variant"}, {"sequence": "ATGTGGCGTTTTGCTAAAT", "binding signal": "0.152 Ka relative to the best site of the variant"}, {"sequence": "ATGGGCCGTTTTGCTAAAT", "binding signal": "0.575 Ka relative to the best site of the variant"}, {"sequence": "ATGCGTCGTTTTGCTAAAT", "binding signal": "0.552 Ka relative to the best site of the variant"}, {"sequence": "ATGTGTCGTTTTGCTAAAT", "binding signal": "0.282 Ka relative to the best site of the variant"}, {"sequence": "ATGACTCGTTTTGCTAAAT", "binding signal": "0.657 Ka relative to the best site of the variant"}, {"sequence": "ATGATTCGTTTTGCTAAAT", "binding signal": "0.807 Ka relative to the best site of the variant"}, {"sequence": "ATGCTACGTTTTGCTAAAT", "binding signal": "0.491 Ka relative to the best site of the variant"}, {"sequence": "ATGGAACGTTTTGCTAAAT", "binding signal": "0.646 Ka relative to the best site of the variant"}, {"sequence": "ATGCGCCGTTTTGCTAAAT", "binding signal": "0.602 Ka relative to the best site of the variant"}, {"sequence": "ATGCTCCGTTTTGCTAAAT", "binding signal": "0.548 Ka relative to the best site of the variant"}, {"sequence": "ATGGCTCGTTTTGCTAAAT", "binding signal": "0.656 Ka relative to the best site of the variant"}, {"sequence": "ATGCGGCGTTTTGCTAAAT", "binding signal": "0.379 Ka relative to the best site of the variant"}, {"sequence": "ATGCAGCGTTTTGCTAAAT", "binding signal": "0.357 Ka relative to the best site of the variant"}, {"sequence": "ATGATCCGTTTTGCTAAAT", "binding signal": "0.872 Ka relative to the best site of the variant"}, {"sequence": "ATGTGACGTTTTGCTAAAT", "binding signal": "0.165 Ka relative to the best site of the variant"}, {"sequence": "ATGAGCCGTTTTGCTAAAT", "binding signal": "1 Ka relative to the best site of the variant"}, {"sequence": "ATGTTGCGTTTTGCTAAAT", "binding signal": "0.191 Ka relative to the best site of the variant"}, {"sequence": "ATGCAACGTTTTGCTAAAT", "binding signal": "0.461 Ka relative to the best site of the variant"}, {"sequence": "ATGTACCGTTTTGCTAAAT", "binding signal": "0.25 Ka relative to the best site of the variant"}, {"sequence": "ATGGTTCGTTTTGCTAAAT", "binding signal": "0.805 Ka relative to the best site of the variant"}, {"sequence": "ATGGATCGTTTTGCTAAAT", "binding signal": "0.393 Ka relative to the best site of the variant"}, {"sequence": "ATGACGCGTTTTGCTAAAT", "binding signal": "0.905 Ka relative to the best site of the variant"}]}, {"target": "T3, MarA TRR (Escherichia coli, UniProt P0ACH5 1-127, W40T;Q43R)", "T3 sequence": "T1 sequence with R40T, T43R", "experiment": "MITOMI; MITOMI, 295 K (22 C); buffer, salt and pH not stated in the material; high values mean tight binding", "details": "protein: ivt; label: fluorescent; dsDNA, one strand shown", "outline": "as §1", "values": [{"sequence": "ATGGCCCGTTTTGCTAAAT", "binding signal": "0.382 Ka relative to the best site of the variant"}, {"sequence": "ATGAATCGTTTTGCTAAAT", "binding signal": "0.309 Ka relative to the best site of the variant"}, {"sequence": "ATGGCGCGTTTTGCTAAAT", "binding signal": "0.415 Ka relative to the best site of the variant"}, {"sequence": "ATGGTGCGTTTTGCTAAAT", "binding signal": "0.382 Ka relative to the best site of the variant"}, {"sequence": "ATGACCCGTTTTGCTAAAT", "binding signal": "0.379 Ka relative to the best site of the variant"}, {"sequence": "ATGCACCGTTTTGCTAAAT", "binding signal": "0.449 Ka relative to the best site of the variant"}, {"sequence": "ATGAACCGTTTTGCTAAAT", "binding signal": "0.379 Ka relative to the best site of the variant"}, {"sequence": "ATGGGTCGTTTTGCTAAAT", "binding signal": "0.334 Ka relative to the best site of the variant"}, {"sequence": "ATGCCGCGTTTTGCTAAAT", "binding signal": "0.561 Ka relative to the best site of the variant"}, {"sequence": "ATGTGGCGTTTTGCTAAAT", "binding signal": "0.493 Ka relative to the best site of the variant"}, {"sequence": "ATGGGCCGTTTTGCTAAAT", "binding signal": "0.368 Ka relative to the best site of the variant"}, {"sequence": "ATGCGTCGTTTTGCTAAAT", "binding signal": "0.435 Ka relative to the best site of the variant"}, {"sequence": "ATGTGTCGTTTTGCTAAAT", "binding signal": "0.424 Ka relative to the best site of the variant"}, {"sequence": "ATGACTCGTTTTGCTAAAT", "binding signal": "0.382 Ka relative to the best site of the variant"}, {"sequence": "ATGATTCGTTTTGCTAAAT", "binding signal": "0.453 Ka relative to the best site of the variant"}, {"sequence": "ATGCTACGTTTTGCTAAAT", "binding signal": "0.571 Ka relative to the best site of the variant"}, {"sequence": "ATGGAACGTTTTGCTAAAT", "binding signal": "0.432 Ka relative to the best site of the variant"}, {"sequence": "ATGCGCCGTTTTGCTAAAT", "binding signal": "0.457 Ka relative to the best site of the variant"}, {"sequence": "ATGCTCCGTTTTGCTAAAT", "binding signal": "0.445 Ka relative to the best site of the variant"}, {"sequence": "ATGGCTCGTTTTGCTAAAT", "binding signal": "0.362 Ka relative to the best site of the variant"}, {"sequence": "ATGCGGCGTTTTGCTAAAT", "binding signal": "0.501 Ka relative to the best site of the variant"}, {"sequence": "ATGCAGCGTTTTGCTAAAT", "binding signal": "0.477 Ka relative to the best site of the variant"}, {"sequence": "ATGATCCGTTTTGCTAAAT", "binding signal": "0.466 Ka relative to the best site of the variant"}, {"sequence": "ATGTGACGTTTTGCTAAAT", "binding signal": "0.413 Ka relative to the best site of the variant"}, {"sequence": "ATGAGCCGTTTTGCTAAAT", "binding signal": "0.448 Ka relative to the best site of the variant"}, {"sequence": "ATGTTGCGTTTTGCTAAAT", "binding signal": "0.665 Ka relative to the best site of the variant"}, {"sequence": "ATGCAACGTTTTGCTAAAT", "binding signal": "0.501 Ka relative to the best site of the variant"}, {"sequence": "ATGTACCGTTTTGCTAAAT", "binding signal": "0.417 Ka relative to the best site of the variant"}, {"sequence": "ATGGTTCGTTTTGCTAAAT", "binding signal": "0.368 Ka relative to the best site of the variant"}, {"sequence": "ATGGATCGTTTTGCTAAAT", "binding signal": "0.365 Ka relative to the best site of the variant"}, {"sequence": "ATGACGCGTTTTGCTAAAT", "binding signal": "0.302 Ka relative to the best site of the variant"}]}]}
